High-throughput results (PubChem BioAssay)
KDM5B inhibitor = Primary screen for KDM5B Histone Demethylases FDH-coupled qHTS. Lysine-specific demethylase 5B (Homo sapiens), Q9UGL1. Potency, µM (top dose mostly 57.7 µM), usual class: inhibitors. KDM5B demethylase, FDH-coupled NADH fluorescence (FDH is formaldehyde dehydrogenase). AID 1347165, 2019. actives 2.6% (n = 220,000); active means well fitted inhibition curve with a large enough effect; further: nearly all actives have a fitted effect of over 70% in size
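Here, H3K4me3 peptide (12.5 µM in substrate mix) is demethylated by KDM5BΔAP, 200 nM final, after 10 min compound exposure. Formaldehyde product is coupled through FDH (0.25 U/mL in mix) to NADH fluorescence; 30-min ΔRFU feeds dose-response curves.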
Large screens that a line does not name were inactive. The sample as a whole holds a higher share of hits than the screen did.

COc1ccccc1NC(=O)CSc1nnc(CN2CCCCC2)n1-c1ccc(Cl)cc1	none
CN1Cc2c(cc(N3CCOCC3)nc2-c2ccccc2OC(F)(F)F)C1=O	KDM5B inhibitor 35µM
COc1ccc(-c2nc(SCC(=O)Nc3ccc(Br)cc3C)n[nH]2)cc1	none
c1ccc(Nc2cc3c(cn2)CN(Cc2ccccn2)CCN3)cc1	KDM5B inhibitor 32µM
COc1ccc(S(=O)(=O)N2CCC(C(=O)NCc3cccnc3)CC2)cc1Cl	none
Cc1ccc(C(=O)N2CCN(c3cc(C(F)(F)F)ncn3)CC2)cc1	none
CCSc1nn(C(C)C)c2nc3c(c(=O)n12)C(C)(CC)Cc1ccccc1-3 (centres undefined)	none
C=CCN(C)C(=O)CC1COc2ccc(C(=O)N(C)C)cc2N1C (centres undefined)	none
Cc1oc(-c2ccccc2)nc1CC(=O)NCc1ccco1	none
COc1ccc(-c2noc([C@@H]3CCCN3C(=O)c3ccc(Cl)cc3)n2)cc1	none
CCc1ccc(CNC(=O)C2COc3ccc(OC)cc3C2)cc1 (centres undefined)	none
Cc1cn2nc(C(=O)Nc3ccc(Cl)cc3)cc2c(N(C)Cc2ccccc2)n1	KDM5B inhibitor 28.2µM
COc1ccc(C(=O)Oc2ccc(C(=O)c3ccc(OC)cc3)cc2)cc1	none
Cn1cc(-c2cnc(NC(=O)c3c[nH]c4ccccc34)c3c2CCO3)cn1	none
CCn1cc(C(=O)N2CCOc3c(O)cc(-c4ccccc4C)cc3C2)cn1	none
COc1cc(F)ccc1-c1ccnc2nc(CC(C)C)nn12	KDM5B inhibitor 28µM
COc1ccc(-c2cn3cc(C(=O)N4CC[C@H](O)C4)nc3c(=O)n2CC2CC2)cc1	none
COC[C@@H]1CN(c2cnccn2)C[C@H]1C(=O)NCCc1ccncc1	KDM5B inhibitor 25µM
O=C(Nc1cccc(-c2nc3ccccc3o2)c1)c1ccccc1Cl	none
Cc1cccc(C)c1CN1CCCC12Cc1ccccc1CNC2=O (centres undefined)	none
O=C(NCc1ccc(-c2ccc(F)cc2)o1)C1CC(=O)N(Cc2cccnc2)C1 (centres undefined)	KDM5B inhibitor 25µM
COCC(=O)Nc1ccc(-c2noc([C@@H]3CCCN3Cc3cc4ccccc4o3)n2)cn1	KDM5B inhibitor 31.6µM
Cn1ccnc1C(NC(=O)CNC(c1ccccc1)c1ccccc1)c1ccc(F)cc1 (centres undefined)	none
COc1ccc(-c2nn(C)c3sc(C(=O)NCCN(C)C)cc23)cc1OC	none
COc1ccc(NC(=O)CSc2nc(N3CCOCC3)c3c(c2C#N)CC(C)(C)OC3)cc1	none
COc1nc(C(=O)NCCC(=O)N2CCCCC2)cc2ccccc12	none
COc1ccc(CN2Cc3[nH]cnc3C[C@H]2c2nc(-c3ccc4ccccc4c3)no2)cc1	KDM5B inhibitor 15.8µM
Cn1cnnc1-c1nn(C)c2c1CN(C(=O)c1n[nH]c3ccccc13)CC2	none
CCCNC(=O)NC(=O)COC(=O)c1ccc2ccccc2n1	none
O=C(CNC(=O)c1ccc(F)cc1)OCc1cc(=O)n2ccsc2n1	none
CCOc1cccc(COC(=O)c2cccc(S(=O)(=O)N3CCOCC3)c2)c1OC(F)F	none
CCN(CC)Cc1cc(-c2nc(C3CCOC3)no2)c(-c2ccccc2)o1 (centres undefined)	KDM5B inhibitor 25µM
Cc1cc(F)ccc1-c1[nH]nc2ncc(-c3cnn(C)c3)nc12	none
CN(C)c1ccc(CN2CCNc3cc(Nc4ccccc4)ncc3C2)cc1	KDM5B inhibitor 40µM
CCOc1nccnc1NC1CCN(S(=O)(=O)C2CC2)CC1	KDM5B inhibitor 31.6µM
Cc1cc(C)cc(C(=O)N(C)C2CCN(CCc3ccccn3)CC2)c1	none
O=C(c1ccc(Cl)cc1)N1CC2(CCN(CC3CCCC3)C2)OCc2ccccc21 (centres undefined)	none
CC(C)CC(C)N(C)C(=O)NCc1cccc(N(C)C)c1 (centres undefined)	none
COC(=O)c1ccc(C2/C(=C(\O)c3cccc(OC)c3)C(=O)C(=O)N2c2ccccn2)cc1 (centres undefined)	none
CN(Cc1cnn(C)c1)C(=O)c1nn(-c2ccccc2)c(=O)c2ccccc12	none
CCOC(=O)c1ccc2ncc(C(=O)OCC)c(Nc3cc(C)ccc3OC)c2c1	none
CC(=O)N1CCCC2(C1)C(=NC1CCCC1)NC(=O)N2c1cc(F)cc(F)c1 (centres undefined)	none
N#Cc1ccccc1COc1ccccc1C#N	none
Cc1ccc(NC(=O)c2cc3ccc(O)cc3oc2=O)cc1	none
Cc1cc(C(F)F)nn1Cc1nc2c3c4c(sc3ncn2n1)CC(C)CC4 (centres undefined)	none
COc1ccc(-c2[nH]nc3ncc(C(=O)Nc4ccn(C)n4)nc23)c(C)c1	none
Cc1ccc(Nc2ccc([N+](=O)[O-])c3nonc23)cc1Cl	none
COc1cccc(C2(c3cccc(OC)c3)CC2C(=O)O)c1 (centres undefined)	none
Cc1ccsc1C(=O)N1CCCn2cc(-c3cccc(C#N)c3)nc21	KDM5B inhibitor 14.1µM
CN1CCN(c2ccc(NC(=O)c3cccc(S(=O)(=O)NCc4cccs4)c3)cc2)CC1	none
O=C(CCC[C@H]1NC[C@@H]2CC1CN(Cc1ccccc1)C2)N1CCCC1	none
COCc1nc2nccc(-c3cccs3)n2n1	none
Cc1ccccc1OCCN(C)C(=O)NCc1cccc(Cl)c1	none
CC(Sc1ccc(F)cc1)C(=O)NC(c1ccccc1)c1ccccc1 (centres undefined)	none
COc1ccccc1Nc1nc(-c2ccc(CC(=O)N3CCOCC3)s2)cs1	none
O=C1NC2(CCN(Cc3ccc(OC(F)(F)F)cc3)CC2)COc2ccccc21	none
COCCNC(=O)c1cc(NC(=O)C(C)C)cc2nc(C)ccc12	KDM5B inhibitor 25.1µM
COc1cc(CNC(=O)c2cc(-c3cccc(N(C)C)c3)cc3ncn(C)c23)ccn1	none
COC(=O)c1ccccc1NC(=O)O[C@@H]1CO[C@H]2[C@@H]1OC[C@@H]2Nc1nccc(-c2ccc3c(c2)OCO3)n1	KDM5B inhibitor 28.2µM
COc1cccc(C(=O)NCC2CCCN(Cc3ccc(C)cc3)C2)c1OC (centres undefined)	none
Cc1cn2nc(C(=O)NCc3ccccc3C)cc2c(=O)[nH]1	none
CCOC(=O)c1nc2ccccc2nc1NCC(C)c1ccccc1 (centres undefined)	none
CC(C)CC(=O)N[C@H](C)c1onc(-c2ccc(F)cc2)c1C(=O)O	none
C[C@@H]1CN(C(=O)c2ccnc(-c3nnc4ccc(Nc5ccccc5)nn34)c2)C[C@H](C)O1	none
Cc1cccc(CN2CCCC3(CCN(C(=O)c4ccc(=O)[nH]c4)C3)C2=O)c1 (centres undefined)	KDM5B inhibitor 12.6µM
COCCN(Cc1ccccn1)C(=O)c1ccc2c(c1)ncn2C	none
COc1cccc(NC(=O)CSc2nc3ccsc3c(=O)[nH]2)c1	none
COc1cccc(CNC(=O)c2cc(C)nc3ccccc23)c1	none
COc1ccc(CNC(=O)N2CCCCC2c2noc(COc3ccc(C)cc3)n2)cc1 (centres undefined)	none
O=C1[C@H]2CN(Cc3ccc(F)c(Cl)c3)C[C@H]2C(=O)N1CCc1ccccc1	KDM5B inhibitor 13µM
CN(C)c1ccc(CN2Cc3[nH]cnc3C[C@H]2c2nc(-c3ccccc3)no2)cc1	none
COc1ccc(-c2ccnc3nc(-c4ccco4)nn23)c(F)c1	KDM5B inhibitor 15.8µM
